Bioassay records as filed in PubChem.
D3 antag = qHTS of D3 Dopamine Receptor Antagonist: qHTS | D(3) dopamine receptor (Homo sapiens), P35462 | D3R cells, DiscoveRx beta-arrestin luminescence, antagonist mode; hits give low values | max response, negative = inhibition, % | 360,000 tested, 2.5% active | AID 652054, 2013; in the data active means max response below about -50%; inconclusive means no clear call, values can overlap the other calls
Target sequence (P35462 whole entry, looked up): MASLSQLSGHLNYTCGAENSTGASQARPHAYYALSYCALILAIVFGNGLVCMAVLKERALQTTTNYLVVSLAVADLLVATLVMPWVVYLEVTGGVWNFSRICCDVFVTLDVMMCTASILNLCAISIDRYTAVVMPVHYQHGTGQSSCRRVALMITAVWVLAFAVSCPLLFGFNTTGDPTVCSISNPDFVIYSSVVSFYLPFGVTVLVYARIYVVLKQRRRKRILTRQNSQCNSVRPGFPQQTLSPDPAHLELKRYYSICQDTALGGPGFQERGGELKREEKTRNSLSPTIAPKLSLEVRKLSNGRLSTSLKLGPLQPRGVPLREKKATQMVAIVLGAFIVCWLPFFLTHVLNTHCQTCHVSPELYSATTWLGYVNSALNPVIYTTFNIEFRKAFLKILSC
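Cells expressing the human receptor were seeded at 1500 cells/well, incubated overnight at 37 degrees C in 5% CO2, then exposed to library compounds with dopamine controls for 90 minutes at 37 degrees C before luminescent detection.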
PI4K2A block = qHTS for small molecular inhibitors of PI4K2A. Phosphatidylinositol 4-kinase type 2-alpha (Homo sapiens), Q9BTU6. purified PI4K2A, ADP-Glo luminescence, 1 h; hits give low values. activity change, negative = inhibition, % at 76.9 µM. 420,000 tested, 0.13% active. AID 1346378, 2018; in the data active means activity change below about -50%; inconclusive means mostly about -30% to -49%
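ADP-Glo luminescence measured ADP generated by PI4K2A enzyme (4 ug/mL before mixing) with 1.2 mM PI substrate (pre-mix) and 300 microM ATP (pre-mix). Tris pH7.5 buffer with MgCl2, Triton X-100; 1 h reaction at ambient temperature.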
LDHA block = qHTS assay for inhibitors of human lactate dehydrogenase; L-lactate dehydrogenase A chain (Homo sapiens), P00338; activity change, % (values are at about 110 or 230 µM); 480,000 tested, 0.15% active; purified LDHA, NADH/diaphorase-resazurin fluorescence; hits give low values; in the data active means activity change below about -30%; inconclusive means mostly about -25% to -30%
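Human LDH5 (2 nM) was incubated with 0.06 mM NADH and 0.2 mM pyruvate for 5 min at room temperature in Tris pH 7.4. Remaining NADH was coupled through diaphorase/resazurin, and resorufin fluorescence was read at 0 and 20 min.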
PI5P4K alpha inh = qHTS for Inhibitors of phosphatidylinositol 5-phosphate 4-kinase (PI5P4K). Phosphatidylinositol 5-phosphate 4-kinase type-2 alpha (Homo sapiens), P48426. PI5P4Kalpha enzyme, ADP-Glo luminescence, 60 min; hits give low values. max response, %. 330,000 tested, 1.2% active. AID 652105, 2013; active means max response of -50% or lower; inconclusive means between -30% and -50%; inactive means -30% or higher; further: value at the top dose of about 77 µM
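Reactions run in 0.038 M HEPES pH 7.4, 0.28 mM EGTA, 0.1% CHAPS and 5% DMSO, with PI5P4Kalpha, substrate, compound and 5 microM ATP final, one hour at room temperature. Readout is ADP-Glo luminescence.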
DRD3 agonist = qHTS of D3 Dopamine Receptor Agonist: qHTS | 410,000 tested, 0.58% active | D(3) dopamine receptor (Homo sapiens), P35462 | D3R DiscoveRx beta-arrestin cells, luminescence, 90 min | max activation, %; in the data active means max activation above about 30%
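Cells at 1500/well, incubated overnight, then treated with pinned compounds (dopamine as control) for 90 min at 37 degrees C. DiscoveRx reagent added for 30 - 60 minutes at room temperature; luminescence read.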
Each line names hits and unclear results; the compound was inactive in the other large screens; ! = repeats disagree. Compounds with a hit are over-represented: about 3.3% of the library has one in this group of screens.

Cc1ccccc1OCc1nc(-c2ccccc2OCC(=O)N2CCCC(C)C2)no1 (stereo not given)	none (no result: D3 antag, PI4K2A block, PI5P4K alpha inh, DRD3 agonist)
O=C(COc1cccc(NC(=O)c2cccc([N+](=O)[O-])c2)c1)c1ccc(F)cc1	none
Cc1cc(C(=O)N/N=C/c2ccc([N+](=O)[O-])cc2)c2ccccc2n1	none
COc1ccc(C)cc1-n1c(SCC(=O)NC2CC2)nc2ccccc2c1=O	none
CC(=O)Nc1ccc(Nc2cc(C)nc3c(-c4ccc(C)cc4)c(C)nn23)cc1	none (no result: D3 antag, PI4K2A block, PI5P4K alpha inh, DRD3 agonist)
COc1ccc(CNC(=O)COc2cc3c(c4oc(=O)cc(C)c24)CCC(C)(C)O3)cc1	DRD3 agonist 35.8
COC(=O)CN(c1ccccc1)S(=O)(=O)c1ccc(F)cc1	none
Cc1cc(C)n(CC(=O)N/N=C/c2cc([N+](=O)[O-])ccc2O)n1	D3 antag -56
COc1cccc(C(=O)NC(=S)Nc2ccc3c4c(cccc24)CC3)c1	none
OCC1(Cc2ccc(Cl)cc2)CCN(Cc2ccccc2F)CC1	D3 antag inconclusive
O=C(CN1CCN(S(=O)(=O)c2ccc(Br)cc2)CC1)Nc1ccc(F)cc1F	D3 antag -50.9
CCCN(CCC)C(=S)NC(=O)c1ccc(Cl)cc1Cl	D3 antag -181.6 (no result: PI5P4K alpha inh)
COc1ccc(-n2c3c(c(=O)[nH]c2=O)C(C(F)(F)F)(C(F)(F)F)N=C(c2ccncc2)N3)cc1	none (no result: D3 antag, PI4K2A block, PI5P4K alpha inh, DRD3 agonist)
O=c1nc(/C=C/c2cc([N+](=O)[O-])ccc2Cl)cc(C(F)(F)F)[nH]1	D3 antag -69
O=C1c2ccsc2SCCN1Cc1c(F)cccc1Cl	none
O=C(Cn1c(=O)oc2ccccc21)Nc1n[nH]c(=S)s1	PI5P4K alpha inh -79.5
CC(c1ccco1)N(C(=O)c1ccc(F)cc1)c1ccccn1 (stereo not given)	none
COc1ccc(S(=O)(=O)Nc2ccc3oc(-c4ccccc4OC)cc(=O)c3c2)cc1	none (no result: D3 antag, PI4K2A block, PI5P4K alpha inh, DRD3 agonist)
Oc1ccccc1CNc1nc2ccccc2n1CCN1CCCCC1	D3 antag -74.2
Cn1nccc1C(=O)NC1CCN(Cc2ccccc2)CC1	D3 antag -80
CN(C)c1ccc(/C=C/c2ccc3c4ccccc4ccc3[n+]2-c2ccccc2)cc1	PI4K2A block -54.1, PI5P4K alpha inh -87.1
COC(CNC(=O)[C@H](Cc1c[nH]c2ccccc12)NC1(C(=O)NC(c2ccccc2)c2ccccc2)CCCCC1)OC	none (no result: D3 antag, LDHA block, PI5P4K alpha inh, DRD3 agonist)
Clc1ccc2[nH]c3c(c2c1)CNCC3	D3 antag -97.7
COc1ccc(/C=C/c2ccccc2)cc1[C@H]1[C@@H]2C=CCC[C@@]2(C)C(=O)N1Cc1ccccc1	D3 antag -66.5
Cc1ccc(NC(=S)c2nc3ccccc3s2)cc1	PI4K2A block -82.3
c1csc(-c2csc3ncnc(NCCCN4CCOCC4)c23)c1	D3 antag -55.9 (no result: PI5P4K alpha inh)
COc1ccc(-c2[nH]ncc2CN2CCC(O)(c3ccc(Cl)cc3)CC2)cc1	D3 antag inconclusive
COc1cccc(C(=O)COc2cccc(NC(=O)c3cccc([N+](=O)[O-])c3)c2)c1	D3 antag -51.1
CCCCNc1c(-c2cccc(SC3CCCCC3)c2)nc2ccc(Cl)cn12	DRD3 agonist 69!
O=C(Nc1ccccc1F)c1ccccc1C(F)(F)F	none (no result: D3 antag, PI4K2A block, PI5P4K alpha inh, DRD3 agonist)
Cn1c2ccccc2c2cc(/C=N/NC(=O)c3cc(O)ccc3O)ccc21	PI5P4K alpha inh -90
NC(=O)c1cccnc1NCCc1cccs1	none (no result: D3 antag, PI4K2A block, PI5P4K alpha inh, DRD3 agonist)
CN(C)c1ccc(C=NC2CCc3ccccc32)cc1 (stereo not given)	none (no result: D3 antag, PI4K2A block, PI5P4K alpha inh, DRD3 agonist)
Cc1[nH]nc(-c2cccnc2)c1N=NN(C)C	D3 antag -89.5
CC(C)N[C@H]1CS(=O)(=O)C[C@@H]1S(=O)(=O)c1ccccc1	none (no result: D3 antag, PI4K2A block, PI5P4K alpha inh, DRD3 agonist)
O=C(O)[C@@H]1[C@H]2C[C@H]3c4[nH]c5ccccc5c4CCN3C[C@@H]2CC[C@@H]1O	D3 antag -61.0
O=C(NCC(c1ccco1)N1CCN(c2ccccc2F)CC1)C(=O)NC1CC1 (stereo not given)	none
O=C1NCCCCC1Nc1ccc2oc(C3CC3)nc2c1 (stereo not given)	none (no result: D3 antag, PI4K2A block, PI5P4K alpha inh, DRD3 agonist)
COc1ccc(Br)cc1CN1CCCC(C(=O)N2CCN(C)CC2)C1 (stereo not given)	none (no result: D3 antag, PI4K2A block, PI5P4K alpha inh, DRD3 agonist)
N#Cc1ccsc1NC(=O)c1cnccn1	D3 antag -52
CN(C)c1ccc(/C=C/c2ccc3ccccc3[n+]2C)cc1	PI4K2A block inconclusive, PI5P4K alpha inh inconclusive
O=C(O)c1ccccc1SCc1ccc(Cl)cc1	none (no result: D3 antag, PI4K2A block, PI5P4K alpha inh, DRD3 agonist)
CCN1CCN(c2ncc(C(=O)N3CCCc4ccccc43)c3ccccc23)CC1	D3 antag -68.8
Cc1cccc(C)c1NC(=O)c1sc(-n2nc(C)c(Cl)c2C)nc1C	none (no result: D3 antag, PI4K2A block, PI5P4K alpha inh, DRD3 agonist)
CC1CCN(S(=O)(=O)c2ccc(-c3nc(C#N)c(NCc4ccco4)o3)cc2)CC1	none (no result: D3 antag, PI4K2A block, PI5P4K alpha inh, DRD3 agonist)
Cc1ccccc1NC(=S)NC1CCN(Cc2ccccc2)CC1	D3 antag -50.5
O=C(C[n+]1ccc2ccccc2c1)Nc1cc(C(F)(F)F)ccc1Cl	D3 antag -68
S=C(Nc1ccc(Cl)cc1)NC1CCN(Cc2ccccc2)CC1	D3 antag -60.1
Cc1nn(CCC(=O)NCc2ccc(Cl)cc2)c(=O)c2nn(-c3ccccc3)c(C)c12	DRD3 agonist 57 (no result: D3 antag, PI5P4K alpha inh)
CCc1ccc2c(c1)CCCN2C(=O)c1ccccc1C(=O)O	D3 antag -67.9 (no result: PI5P4K alpha inh)
Cn1c(COc2ccc(Cl)cc2)nnc1SCC(=O)c1ccc[nH]1	none (no result: D3 antag, PI4K2A block, PI5P4K alpha inh, DRD3 agonist)
O=C(NNC(=S)Nc1ccccc1)NNC(=S)Nc1ccccc1	D3 antag -69.6
S=C(NCCc1ccccc1)NC1CCC(NC(=S)NCCc2ccccc2)CC1 (stereo not given)	none
N#Cc1cc2ccccc2nc1SCc1cccnc1	D3 antag -83.0 (no result: PI5P4K alpha inh)
CC1CCN(C2=NC(=O)/C(=C/c3cccc(O)c3)S2)CC1	D3 antag -85
Cc1cc(C)n(CC(=O)c2cccc([N+](=O)[O-])c2)n1	D3 antag -58
CCN(C(=O)c1ccc(Br)o1)C1CCS(=O)(=O)C1 (stereo not given)	none
S=C(Nc1ccccc1)NC1CCN(Cc2ccccc2)CC1	D3 antag -77.0
C/C(=N\NC(=O)C(O)(c1ccccc1)c1ccccc1)c1cccs1	none (no result: D3 antag, PI4K2A block, PI5P4K alpha inh, DRD3 agonist)
O=C(C1CCN(S(=O)(=O)c2cccc3nsnc23)CC1)N1CC=C(c2ccccc2)CC1	none
